Data on ten compounds can be found in PubChem BioAssay (NCATS).

Results filed as inconclusive are left out. Unmarked numbers belong to inactive results. Calls of active or inactive are those of the source. The call rests on the fitted dose curve; in most records, active means well fitted inhibition curve with a large enough effect; inconclusive means small, poorly fitted or top-dose-only effect; inactive means flat fitted curve, though single readings scatter.
On the % scale 0 is the no-effect control and ±100 the full control effect; potency means the concentration at half of the fitted maximal effect.

The test system of the test is KB-3-1. The experiment in a line: Cytotoxic Profiling of Annotated Libraries Using Quantitative High-Throughput Screening (AID 1296008). Further: nearly all actives have a fitted effect of over 60% in size. Particulars: Five cell lines viability, CellTiter-Glo ATP luminescence, 48-72 h; max response: hits give low values. In outline:
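Compounds were pin-transferred onto cells and incubated 48 or 72 hr at 37 degree Celsius, 95% humidity. CellTiter-Glo was added, plates sat 10 min at room temperature, then ATP-coupled luminescence was imaged as the viability read-out.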
In general terms: ATP-based viability assays read luminescence as a measure of living cells.
Turning to `CCCCCCCCCCCCOCCCN`, the max response is -4.56%.
Still for that read-out and setting: in the case of `CN1CCC(OC(=O)C(Oc2ccc(Cl)cc2)Oc2ccc(Cl)cc2)CC1` it was -2.63%; in that of `C=CC(=O)O`, -9.21%; in that of `O=C[C@H](O)[C@@H](O)[C@@H](O)[C@H](O)CO`, -13.6%.
On the same count and under the same terms, under `COc1ccc2c(c1)N(C[C@H](C)CN(C)C)c1ccccc1S2` stands -8.39%; under `CN1c2c(nc(N)[nH]c2=O)NCC1CNc1ccc(C(=O)NC(CCC(=O)O)C(=O)O)cc1` (stereo not given), 9%.
Same read-out and setting: in the case of `Nc1nc(NC2CC2)c2ncn([C@@H]3C=C[C@@H](CO)C3)c2n1` it was 3.44%; in that of `C=Cc1ccc(S(=O)(=O)O)cc1`, 36.9%.
Consider `Cc1cc(-c2ccc(N=Nc3ccc4c(S(=O)(=O)O)cc(S(=O)(=O)O)c(N)c4c3O)c(C)c2)ccc1N=Nc1ccc2c(S(=O)(=O)O)cc(S(=O)(=O)O)c(N)c2c1O`, for which the Potency was 8.2 µM (active).
Consider `NC(=O)[C@@H]1C[C@]2(NC(=O)NC2=O)c2cc(F)ccc2O1`, for which the max response was -7.8%.
